By AC50 is commonly meant the concentration giving half of the maximal activity seen.

Inconclusive results are not listed. Calls of active or inactive are those of the source. How the source made its calls: active means hit-call score of the fitted dose curve at least 0.9, where 1 is the maximum; inconclusive means response in the unintended direction; inactive means score below 0.9.

One assay deals with Estrogen receptor (Homo sapiens) (UniProt P03372). The experiment in a line: NVS_NR_hER: NovaScreen (NVS) Nuclear Receptor Binding Assay for human Estrogen Receptor (ER) (AID 2283348). The method, boiled down: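 Radiodetection of ligand displacement in a lysate-based, cell-free format using MCF7 extracts, read at 18 hours. Duplicate 25 uM primary testing, then concentration series for actives.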
Estrogen receptor (Homo sapiens), sequence (P03372 whole entry, looked up): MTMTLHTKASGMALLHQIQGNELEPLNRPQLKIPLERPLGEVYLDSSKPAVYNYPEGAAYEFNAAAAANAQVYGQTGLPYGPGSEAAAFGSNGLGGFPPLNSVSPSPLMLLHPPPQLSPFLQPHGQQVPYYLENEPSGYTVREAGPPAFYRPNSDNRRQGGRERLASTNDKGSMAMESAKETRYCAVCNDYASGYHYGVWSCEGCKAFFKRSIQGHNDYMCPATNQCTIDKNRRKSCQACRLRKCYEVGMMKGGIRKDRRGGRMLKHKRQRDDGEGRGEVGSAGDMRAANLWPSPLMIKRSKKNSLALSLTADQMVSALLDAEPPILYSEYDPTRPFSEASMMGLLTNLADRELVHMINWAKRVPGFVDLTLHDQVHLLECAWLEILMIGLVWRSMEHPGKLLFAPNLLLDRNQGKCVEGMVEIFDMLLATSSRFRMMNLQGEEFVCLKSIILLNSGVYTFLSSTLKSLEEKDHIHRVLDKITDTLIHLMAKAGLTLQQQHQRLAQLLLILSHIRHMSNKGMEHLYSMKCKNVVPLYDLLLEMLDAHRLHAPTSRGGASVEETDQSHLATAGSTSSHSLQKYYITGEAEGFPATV
With `CC(C)(C)C(=O)CCc1ccc(Cl)cc1`, the outcome was inactive.

In the case of `CC(=O)NS(=O)(=O)c1ccc(N)cc1`, the outcome was inactive.

Regarding `O=C(O)CCCCCCCCCC(=O)O`, the molecule was classed as inactive.

In the case of `CCC(Cc1ccccc1)(C(=O)c1ccc(N2CCOCC2)cc1)N(C)C` (stereo unspecified), the call was inactive.

Consider `O=C(O)c1ccccc1Nc1cccc(C(F)(F)F)c1`, for which the result was inactive.

Consider `O=C(O)CCCC[C@@H]1SC[C@@H]2NC(=O)N[C@@H]21`, for which the outcome was inactive.

For the molecule `COC(=O)C1=C(C)NC(C)=C(C(=O)OCC(C)C)C1c1ccccc1[N+](=O)[O-]` (stereo unspecified), the molecule was classed as inactive.

As to `Nc1ccc2cc3ccccc3cc2c1`, the result was inactive.

Another assay shares this target. The experiment in a line: OT_ER_ERaERa_1440: Odyssey Thera (OT) 24-hour HEK293T Protein-Complementation Assay for Estrogen Receptor-alpha/-alpha Homodimer (AID 2283349).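 Further: hits raise fluorescence above DMSO for agonists and antagonists alike.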 The method, boiled down:
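Stably transfected HEK293T; ERα LBD homodimer PCA. 24 h dosing, fluorescence intensity read, gain-of-signal vs DMSO.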
Take `CC1=CC[C@H]2C[C@@H]1C2(C)C`: the result was inactive.

As for `CCOC(=O)CC`, the result was inactive.

For the molecule `O=C1C(N(CO)C(=O)NCO)N(CO)C(=O)N1CO` (stereo unspecified), the result was inactive.

As for `CCCCCCCCO[C@@H]1O[C@H](CO)[C@@H](O)[C@H](O)[C@H]1O`, the result was inactive.

Take `Cc1ccc(C(C)(C)C)cc1`: the result was inactive.

Turning to `CNC(=S)NN`, the molecule was classed as inactive.

With `O=C(c1ccccc1)C1CCC1`, the outcome was inactive.

As for `C=CC(=O)NC(C)(C)CS(=O)(=O)O`, the call was inactive.

For `CCCCCCC1(C)CCC(=O)O1` (stereo unspecified), the call was inactive.

As to `CC(C)(C)c1ccc(OC(=O)c2ccccc2O)cc1`, the half-maximal activity concentration (AC50) is 14.5 µM (active).

As for `Cn1c([N+](=O)[O-])cnc1COC(N)=O`, the result was inactive.

As to `CC(CC=O)CCCC(C)(C)O` (stereo unspecified), the molecule was called inactive.

For the molecule `O=C(C=Cc1ccccc1)OCc1ccccc1`, the molecule was called inactive.

For the molecule `C1CN(SSN2CCOCC2)CCO1`, the molecule was called inactive.

Consider `CC1=NN(c2cc(S(=O)(=O)O)ccc2Cl)C(=O)C1N=Nc1ccccc1` (stereo unspecified), for which the molecule was classed as inactive.

As to `CCCCC(CC)CCC(CC(C)C)OS(=O)(=O)O` (stereo unspecified), the result was inactive.

Regarding `CC(C)=CCC[C@H](C)CCO`, the result was inactive.

In the case of `Cc1cc(C)c(C(=O)O)c(C)c1`, the call was inactive.

Turning to `CCCCOCCOC(=O)COc1nc(Cl)c(Cl)cc1Cl`, the molecule was called inactive.

Take `CCCc1ccc(OC)cc1`: the result was inactive.

Take `O=C(C(Cl)Cl)N1CCOC12CCCCC2`: the result was inactive.

`CC(C)c1ccc2cc(C(C)C)ccc2c1`: the result was inactive.

As to `CCCCCCCC/C=C\CCCCCCCC(=O)O`, the call was inactive.

As to `O=C1CCCC1`, the molecule was called inactive.

Regarding `O=C(O)CCCC[C@@H]1SC[C@@H]2NC(=O)N[C@@H]21`, the molecule was classed as inactive.

As for `CC(C)(C)c1ccc(-c2ccc(C(C)(C)C)cc2)cc1`, the call was inactive.

For `CCCCCCCOC(=O)CCC`, the outcome was inactive.

Consider `C=C[Si](C)(C)O[Si](C)(C)C=C`, for which the molecule was called inactive.

The next assay has the same target. The experiment in a line: OT_ER_ERaERa_0480: Odyssey Thera (OT) 8-hour HEK293T Protein-Complementation Assay for Estrogen Receptor-alpha/-alpha Homodimer (AID 2283351).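 Further: rise in fluorescence from reassembled reporter fragments on ERα LBD homodimer in nucleus or whole cell.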 The method, boiled down: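 Read-out: fluorescence intensity rise relative to DMSO, nuclear for agonists, nuclear plus cytoplasmic for antagonists. Construct is the ERα LBD (aa 310-547) homodimer fragment-complementation pair, stably expressed in HEK293T; exposure 8 h.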
As to `O=C1C(N(CO)C(=O)NCO)N(CO)C(=O)N1CO` (stereo unspecified), the outcome was inactive.

With `CCCCCCCCO[C@@H]1O[C@H](CO)[C@@H](O)[C@H](O)[C@H]1O`, the outcome was inactive.

With `Cn1c([N+](=O)[O-])cnc1COC(N)=O`, the outcome was inactive.

Turning to `CC1=NN(c2cc(S(=O)(=O)O)ccc2Cl)C(=O)C1N=Nc1ccccc1` (stereo unspecified), the outcome was inactive.

In the case of `CCCCC(CC)CCC(CC(C)C)OS(=O)(=O)O` (stereo unspecified), the molecule was classed as inactive.

With `CC(C)=CCC[C@H](C)CCO`, the molecule was called inactive.

For the molecule `CCCCOCCOC(=O)COc1nc(Cl)c(Cl)cc1Cl`, the molecule was classed as inactive.

`CC(C)c1ccc2cc(C(C)C)ccc2c1`: the outcome was inactive.

On to `CCCCCCCC/C=C\CCCCCCCC(=O)O`, for which the call was inactive.

Turning to `C=C[Si](C)(C)O[Si](C)(C)C=C`, the call was inactive.

(Values after PubChem BioAssay (EPA / NIEHS).)
